In PubChem BioAssay:
“And” between values parts separate entries of the source, which are not always exact repeats. Identical values can stand only once. The source made the active and inactive calls.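 Rule for the calls, unless noted: active = thallium flux through the channel raised or lowered by more than 3 SD from vehicle-only wells, actives on both sides; inactive = the rest.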

Tests used:
[1] = tested on: Hepatitis C virus NS3 helicase; assay: blockers of NS3h binding to DNA – biochemical, fluorescence polarization, NIH Clinical Collection, primary screen (AID 743270; call rule not given here); settings: NS3 helicase binding to Cy5-dT15 DNA, stronger effect = higher value, concentration not given here
[2] = target: Single-stranded DNA-binding protein (Escherichia coli (strain K12)) (UniProt P0AGE0); assay: SSB-ssDNA binding inhibitors – biochemical, fluorescence polarization, NIH Clinical Collection, counter-screen for HCV NS3 helicase inhibitor project (AID 743271; in the data active = inhibition above about 28%); settings: E. coli SSB-DNA binding, stronger effect = higher value, concentration not given here
[3] = compounds distorting NS3 helicase fluorescence signal – biochemical, NIH Clinical Collection, artefact control for HCV NS3 helicase inhibitor project (AID 743272; call rule not given here;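 note: HCV NS3 helicase with a Cy5 labelled single stranded DNA probe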); settings: fluorescence interference counterscreen, HCV NS3 helicase assay; stronger effect = lower value
[4] = Wnt pathway potentiators raising nuclear beta-catenin – imaging, WNT3A-conditioned medium, mouse C2C12, NPC library, primary screen (AID 1117326; in the data active = nuclear beta-catenin stimulation mostly above about 4.2%, no sharp cut-off; inactive = mostly below about 10%); settings: stronger effect = higher value
[5] = stimulators of insulin release from INS-1E, primary screen, cell-based, 5 mM glucose, NPC library (AID 1117329;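 active = compound raises insulin release from rat beta cells at 5 mM glucose, no numeric limit stated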); settings: rat INS-1E insulin secretion, at 10 µM, stronger effect = higher value
[6] = growth inhibition of GSK3B-pretreated HCT116 cells – cell-based, CellTiter-Glo, 0.2 to 20 µM (AID 1117336;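 active = compounds lowering colon cancer cell viability after pretreatment blocking the GSK3B kinase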); settings: HCT116 viability after GSK3B inhibitor, at 20 µM, stronger effect = higher value
[7] = inhibition of endothelial tube formation, primary screen, imaging, VEGF stimulated, CD31 staining, tube area, NPC library (AID 1117340;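 active = compound that reduces growth-factor-driven endothelial tube area in a mixed cell culture, no cutoff stated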); settings: VEGF-stimulated ADSC/ECFC co-culture, at 10 µM, stronger effect = higher value
[8] = GLP1 release stimulators, primary, NCI-H716, NPC library (AID 1117341;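 active = compound raises GLP1 secretion from the human gut endocrine cells, with no numeric limit stated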); settings: NCI-H716 cells, at 10 µM, stronger effect = higher value
[9] = HCT116 colon cancer cell growth inhibition, primary screen, CellTiter-Glo luminescence, NPC library (AID 1117342;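 active = compounds that lower survival of HCT116 colon cancer cells in the luminescence readout, no numeric limit stated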); settings: at 20 µM (top of the series)
[10] = reduced SW480 viability measured with CellTiter-Glo, NPC library, primary (AID 1117343;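 active = compounds that lower viability of the colon cancer cells in the luminescence readout, with no numeric limit stated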); settings: CellTiter-Glo luminescence; at 20 µM (top of the series)
[11] = NPC library primary testing for decreased DLD-1 cell viability via CellTiter-Glo (AID 1117346;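 active = compounds that lower survival of DLD-1 colon cancer cells in the luminescence readout, no cutoff given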); settings: DLD-1 viability, CellTiter-Glo luminescence; at 20 µM (top of the series)
[12] = target: 6-phosphogluconate dehydrogenase, decarboxylating (Homo sapiens) (UniProt P52209); assay: inhibition of human phosphogluconate dehydrogenase – biochemical, recombinant enzyme, NADPH absorbance, primary screen (AID 1159550;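 active = at least 20% inhibition of 6-phosphogluconate dehydrogenase activity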); settings: recombinant 6PGD, NADPH absorbance 341 nm; at 10 µM; stronger effect = higher value
Sequence of 6-phosphogluconate dehydrogenase, decarboxylating (Homo sapiens) (P52209 whole entry, looked up): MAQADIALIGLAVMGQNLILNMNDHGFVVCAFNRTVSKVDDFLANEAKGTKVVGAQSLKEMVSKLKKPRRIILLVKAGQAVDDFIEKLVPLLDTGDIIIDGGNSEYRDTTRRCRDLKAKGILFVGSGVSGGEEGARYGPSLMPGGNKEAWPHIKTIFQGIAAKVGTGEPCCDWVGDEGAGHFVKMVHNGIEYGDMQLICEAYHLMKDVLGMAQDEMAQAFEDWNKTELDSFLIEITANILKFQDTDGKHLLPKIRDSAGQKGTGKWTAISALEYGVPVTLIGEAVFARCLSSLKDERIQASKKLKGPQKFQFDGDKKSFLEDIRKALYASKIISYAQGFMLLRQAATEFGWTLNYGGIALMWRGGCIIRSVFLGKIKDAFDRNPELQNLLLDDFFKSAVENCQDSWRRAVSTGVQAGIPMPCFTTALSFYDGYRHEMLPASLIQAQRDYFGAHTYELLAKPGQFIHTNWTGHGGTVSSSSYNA

[13] = EMT-state selective cytotoxicity in co-culture – imaging, PC-3E GFP, TEM4-18 mCherry, primary screen (AID 1345086;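 active = compounds killing one labelled cell type while sparing the other, by normalised counts and ratio limits, not self-fluorescent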;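 for all read-outs here: cells exposed to compound for 72 h before imaging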;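 for red/green cell ratio (normalised): normalised mesenchymal count divided by normalised epithelial count so high means epithelial killing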); settings: PC-3E GFP / TEM4-18 mCherry co-culture, imaging cell counts, at 1 µM; for red/green cell ratio (normalised): actives lie on both sides, counts scaled to control wells, 1 = unselective
[14] = MELAS cybrid and Rieske KO viability enhancers – cell-based, MELAS cybrids, Rieske KO mouse fibroblasts, CellTiter-Glo, primary screen (AID 1508586;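 active = mean z-score across replicates of 1.96 or higher in either the MELAS or the Rieske mutant cell line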;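 note: z relative to plate mean and SD of compound and empty wells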); settings: low glucose
[15] = target: NAD(+) hydrolase SARM1 (Homo sapiens) (UniProt Q6SZW1); assay: blocking NAD cleavage by SARM1 SAM-TIR – cell lysate, NAD-Glo luminescence (AID 1508614;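 active = compound whose remaining NAD level is above about 45 nM, limit read from the data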;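 note: higher remaining NAD means stronger inhibition of SARM1 NADase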); settings: SAM-TIR HEK293T lysate NADase, at 1 µM, stronger effect = higher value
Sequence of NAD(+) hydrolase SARM1 (Homo sapiens) (Q6SZW1 whole entry, looked up, the tested form may be a part): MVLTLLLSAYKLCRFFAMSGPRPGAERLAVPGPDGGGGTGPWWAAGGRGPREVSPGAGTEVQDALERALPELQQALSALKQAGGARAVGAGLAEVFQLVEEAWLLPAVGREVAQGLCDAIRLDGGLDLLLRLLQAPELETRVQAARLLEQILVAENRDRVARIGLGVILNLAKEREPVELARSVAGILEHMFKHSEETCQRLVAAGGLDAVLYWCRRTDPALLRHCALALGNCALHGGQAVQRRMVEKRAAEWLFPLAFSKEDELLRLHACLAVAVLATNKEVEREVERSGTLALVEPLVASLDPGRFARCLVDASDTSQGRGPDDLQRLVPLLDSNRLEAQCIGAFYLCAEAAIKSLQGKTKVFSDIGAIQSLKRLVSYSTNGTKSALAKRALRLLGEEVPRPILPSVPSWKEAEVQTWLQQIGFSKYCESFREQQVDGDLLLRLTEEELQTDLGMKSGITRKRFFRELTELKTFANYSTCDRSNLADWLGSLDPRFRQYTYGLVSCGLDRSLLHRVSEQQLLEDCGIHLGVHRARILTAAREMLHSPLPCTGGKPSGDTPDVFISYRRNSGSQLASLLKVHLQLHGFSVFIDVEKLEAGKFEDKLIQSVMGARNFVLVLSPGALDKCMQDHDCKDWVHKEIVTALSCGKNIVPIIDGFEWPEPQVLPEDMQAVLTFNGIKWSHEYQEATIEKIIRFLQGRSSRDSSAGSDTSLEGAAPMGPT

[16] = target: Mitogen-activated protein kinase 7 (Homo sapiens) (UniProt Q13164); assay: Gal4-ERK5 driven luciferase induction – cell-based, HTS, primary screen (AID 1508626;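 active = luciferase signal above three times the same-plate solvent-only control wells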;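 note: luciferase driven by Gal4-ERK5 fusion binding five Gal4 sites before minimal TATA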); settings: HeLa Gal4-ERK5 transactivation, 18 h, at 5 µM, stronger effect = higher value
Sequence of Mitogen-activated protein kinase 7 (Homo sapiens) (Q13164 whole entry, looked up, the tested form may be a part): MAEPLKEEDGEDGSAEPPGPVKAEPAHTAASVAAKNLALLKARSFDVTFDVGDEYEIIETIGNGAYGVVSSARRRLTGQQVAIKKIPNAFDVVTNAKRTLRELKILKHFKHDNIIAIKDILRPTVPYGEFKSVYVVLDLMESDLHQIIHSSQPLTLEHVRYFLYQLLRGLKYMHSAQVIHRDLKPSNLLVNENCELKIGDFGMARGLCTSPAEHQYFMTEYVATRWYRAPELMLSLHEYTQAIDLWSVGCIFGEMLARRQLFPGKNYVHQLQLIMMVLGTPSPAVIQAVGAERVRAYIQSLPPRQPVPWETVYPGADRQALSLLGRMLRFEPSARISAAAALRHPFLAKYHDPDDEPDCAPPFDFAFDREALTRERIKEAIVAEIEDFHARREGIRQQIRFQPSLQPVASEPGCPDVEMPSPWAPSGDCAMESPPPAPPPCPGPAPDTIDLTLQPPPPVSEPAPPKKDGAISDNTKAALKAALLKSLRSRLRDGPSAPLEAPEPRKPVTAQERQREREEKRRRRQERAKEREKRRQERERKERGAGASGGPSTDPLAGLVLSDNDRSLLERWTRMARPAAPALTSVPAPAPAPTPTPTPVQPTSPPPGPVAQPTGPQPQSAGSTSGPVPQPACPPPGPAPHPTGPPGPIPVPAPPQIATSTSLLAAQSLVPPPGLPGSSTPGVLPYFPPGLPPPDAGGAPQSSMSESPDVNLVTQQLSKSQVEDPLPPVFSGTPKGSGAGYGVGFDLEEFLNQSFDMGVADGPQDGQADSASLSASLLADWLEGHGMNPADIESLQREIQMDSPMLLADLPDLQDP

[17] = tested on: F380Y; assay: BK channel mutant inhibitors and activators – cell-based, U2OS BacMam, thallium flux, beta subunits, selectivity assay, profiling panel (AID 1259406); settings: U2OS BacMam BK variants, at 30 µM;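 note: initial slope of Thallos dye fluorescence rise after thallium is added; log ratio against the mean of 0.3% DMSO vehicle wells on the same plate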
[18] = tested on: F380Y/beta2Delta; assay: as above; settings: U2OS BacMam BK variants, at 30 µM
[19] = target: Calcium-activated potassium channel subunit alpha-1 (Homo sapiens) + Leucine-rich repeat-containing protein 26 (Homo sapiens) (UniProt Q12791+Q2I0M4); assay: as above; settings: U2OS BacMam BK variants, F380Y/Slo1WT/gamma1, at 30 µM
Sequence of Calcium-activated potassium channel subunit alpha-1 (Homo sapiens) + Leucine-rich repeat-containing protein 26 (Homo sapiens) (Q2I0M4 whole entry, looked up, one chain of several): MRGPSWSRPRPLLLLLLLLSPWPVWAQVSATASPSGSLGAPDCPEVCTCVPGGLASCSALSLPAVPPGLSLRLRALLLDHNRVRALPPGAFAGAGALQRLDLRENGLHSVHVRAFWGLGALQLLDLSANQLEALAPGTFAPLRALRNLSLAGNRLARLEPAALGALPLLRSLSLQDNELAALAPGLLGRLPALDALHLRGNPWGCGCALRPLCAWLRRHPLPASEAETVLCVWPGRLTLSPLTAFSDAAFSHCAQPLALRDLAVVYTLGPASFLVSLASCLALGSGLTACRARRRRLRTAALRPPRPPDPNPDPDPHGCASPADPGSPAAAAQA

[20] = viability loss with induced miR-34 in A549 – imaging, A549 dox-inducible miR-34, nuclei and caspase counts, primary screen (AID 1347080;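 active = compounds whose cell count with miR-34 switched on is under 0.7 times the count with it off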); settings: A549 miR-34 inducible, Hoechst nuclei count, 48 h
[21] = measured here: epithelial PC-3E GFP cell survival
[22] = measured here: mesenchymal TEM4-18 mCherry cell survival
[23] = MELAS cybrid survival, CellTiter-Glo 48 h, stronger effect = higher value
[24] = Rieske KO mouse fibroblast survival, CellTiter-Glo 72 h
[25] = measured here: total cells without miR-34 induction

CCCNC(=O)NS(=O)(=O)c1ccc(Cl)cc1
active: luciferase signal [16] 276 AU
1.08: normalised cell number [13, 21]
1.29: normalised cell number [13, 22]
8.3%: nuclear beta-catenin stimulation ([4]; stimulation, at 2 µM)
inactive: inhibition [1] -2.27% | inhibition [2] 1.05% | fluorescence ratio [3] 0.96 | nuclear beta-catenin stimulation ([4]; at 10 µM) 4.6% | insulin secretion stimulation [5] 1.5% | viability decrease [6] 4.6% | tube area decrease [7] -1.2% | GLP1 secretion stimulation [8] 6.4% | inhibition of viability [9] 2.7% | viability decrease (inhibition) [10] -4.3% | viability decrease (inhibition) [11] -8.8% | inhibition [12] 14.6% | red/green cell ratio (normalised) [13] 1.2 | z-score [14, 23] -0.244 and -0.535 | remaining NAD [15] 10 nM | log fold change Tl+ flux [17] -0.0312 | log fold change Tl+ flux [18] -0.00553 | log fold change Tl+ flux [19] -0.0083
-0.188 and -0.232: z-score [14, 24]

CN(C)C(=O)Oc1ccc[n+](C)c1
0.0482 and -0.383: z-score [14, 24]
inactive: inhibition [1] 0.45% | inhibition [2] 0.29% | fluorescence ratio [3] 0.97 | nuclear beta-catenin stimulation ([4]; at 10 µM) 0.1% | insulin secretion stimulation [5] 0.95% | viability decrease [6] 10.7% | tube area decrease [7] -21.1% | GLP1 secretion stimulation [8] -3.2% | inhibition of viability [9] -1% | viability decrease (inhibition) [10] -8.3% | viability decrease (inhibition) [11] -12.1% | inhibition [12] -7.31% | red/green cell ratio (normalised) [13] 1.32 | z-score [14, 23] 0.178 and 0.175 | remaining NAD [15] 10 nM | luciferase signal [16] 48 AU | log fold change Tl+ flux [17] -0.00126 | log fold change Tl+ flux [18] -0.0385 | log fold change Tl+ flux [19] 0.0382
1.53: normalised cell number [13, 22]
1.15: normalised cell number [13, 21]
10.5%: nuclear beta-catenin stimulation ([4]; stimulation, at 2 µM)

NS(=O)(=O)c1cc2c(cc1C(F)(F)F)NCNS2(=O)=O
10900 and 9840 and 13200: cell count [20, 25]
1%: nuclear beta-catenin stimulation ([4]; stimulation, at 2 µM)
1.02: normalised cell number [13, 22]
0.95: normalised cell number [13, 21]
inactive: inhibition [1] -3.18% | inhibition [2] -0.48% | fluorescence ratio [3] 0.93 | nuclear beta-catenin stimulation ([4]; at 10 µM) -1% | insulin secretion stimulation [5] -0.5% | viability decrease [6] -8.5% | tube area decrease [7] -8.6% | GLP1 secretion stimulation [8] 0.4% | inhibition of viability [9] -2% | viability decrease (inhibition) [10] 10.4% | viability decrease (inhibition) [11] -13.4% | inhibition [12] -4.61% | red/green cell ratio (normalised) [13] 1.07 | fold change ([20]; stronger effect = lower value, cell number ratio, induced over uninduced) 0.934 and 0.925 and 0.803 | z-score [14, 23] 0.119 | remaining NAD [15] 10 nM | luciferase signal [16] 40 AU | log fold change Tl+ flux [17] -0.0227 | log fold change Tl+ flux [18] 0.0255 | log fold change Tl+ flux [19] -0.0239
0.185: z-score [14, 24]
2.9 and 1.27 and 0.875: fold change ([20]; measured here: relative caspase fold change +Dox/-Dox)
10100 and 9100 and 10600: cell count ([20]; measured here: total cells with miR-34 induction, stronger effect = lower value)

CC(C)(C)NCC(O)c1cc(O)cc(O)c1 (configuration not stated)
0.91: normalised cell number [13, 21]
-0.203: z-score [14, 24]
3.1%: nuclear beta-catenin stimulation ([4]; stimulation, at 2 µM)
1.16: normalised cell number [13, 22]
inactive: inhibition [1] -2.27% | inhibition [2] -3.53% | fluorescence ratio [3] 1.04 | nuclear beta-catenin stimulation ([4]; at 10 µM) 1.5% | insulin secretion stimulation [5] -1% | viability decrease [6] -25.1% | tube area decrease [7] -9.7% | GLP1 secretion stimulation [8] 1.4% | inhibition of viability [9] 3.9% | viability decrease (inhibition) [10] 20.2% | viability decrease (inhibition) [11] -3.5% | inhibition [12] -13.6% | red/green cell ratio (normalised) [13] 1.28 | z-score [14, 23] -0.672 | remaining NAD [15] 10 nM | luciferase signal [16] 108 AU | log fold change Tl+ flux [17] 0.00388 | log fold change Tl+ flux [18] 0.0185 | log fold change Tl+ flux [19] 0.00552
10100 and 11300 and 12600: cell count [20, 25]
